Source: PubChem
Shown is part of a subset that was picked to be rich in hits.
KDM5B inhibitor – blocks human KDM5B histone demethylase activity | Q9UGL1 | KDM5B demethylase, FDH-coupled NADH fluorescence (FDH is formaldehyde dehydrogenase) | Potency, µM (doses to about 57.7 µM), hits mostly inhibitors | 220,000 compounds, 2.6% hits | AID 1347165; active = well fitted inhibition curve with a large enough effect; also: 0% is about no effect; nearly all actives have a fitted effect of over 70% in size
Target sequence (Q9UGL1 whole entry, looked up): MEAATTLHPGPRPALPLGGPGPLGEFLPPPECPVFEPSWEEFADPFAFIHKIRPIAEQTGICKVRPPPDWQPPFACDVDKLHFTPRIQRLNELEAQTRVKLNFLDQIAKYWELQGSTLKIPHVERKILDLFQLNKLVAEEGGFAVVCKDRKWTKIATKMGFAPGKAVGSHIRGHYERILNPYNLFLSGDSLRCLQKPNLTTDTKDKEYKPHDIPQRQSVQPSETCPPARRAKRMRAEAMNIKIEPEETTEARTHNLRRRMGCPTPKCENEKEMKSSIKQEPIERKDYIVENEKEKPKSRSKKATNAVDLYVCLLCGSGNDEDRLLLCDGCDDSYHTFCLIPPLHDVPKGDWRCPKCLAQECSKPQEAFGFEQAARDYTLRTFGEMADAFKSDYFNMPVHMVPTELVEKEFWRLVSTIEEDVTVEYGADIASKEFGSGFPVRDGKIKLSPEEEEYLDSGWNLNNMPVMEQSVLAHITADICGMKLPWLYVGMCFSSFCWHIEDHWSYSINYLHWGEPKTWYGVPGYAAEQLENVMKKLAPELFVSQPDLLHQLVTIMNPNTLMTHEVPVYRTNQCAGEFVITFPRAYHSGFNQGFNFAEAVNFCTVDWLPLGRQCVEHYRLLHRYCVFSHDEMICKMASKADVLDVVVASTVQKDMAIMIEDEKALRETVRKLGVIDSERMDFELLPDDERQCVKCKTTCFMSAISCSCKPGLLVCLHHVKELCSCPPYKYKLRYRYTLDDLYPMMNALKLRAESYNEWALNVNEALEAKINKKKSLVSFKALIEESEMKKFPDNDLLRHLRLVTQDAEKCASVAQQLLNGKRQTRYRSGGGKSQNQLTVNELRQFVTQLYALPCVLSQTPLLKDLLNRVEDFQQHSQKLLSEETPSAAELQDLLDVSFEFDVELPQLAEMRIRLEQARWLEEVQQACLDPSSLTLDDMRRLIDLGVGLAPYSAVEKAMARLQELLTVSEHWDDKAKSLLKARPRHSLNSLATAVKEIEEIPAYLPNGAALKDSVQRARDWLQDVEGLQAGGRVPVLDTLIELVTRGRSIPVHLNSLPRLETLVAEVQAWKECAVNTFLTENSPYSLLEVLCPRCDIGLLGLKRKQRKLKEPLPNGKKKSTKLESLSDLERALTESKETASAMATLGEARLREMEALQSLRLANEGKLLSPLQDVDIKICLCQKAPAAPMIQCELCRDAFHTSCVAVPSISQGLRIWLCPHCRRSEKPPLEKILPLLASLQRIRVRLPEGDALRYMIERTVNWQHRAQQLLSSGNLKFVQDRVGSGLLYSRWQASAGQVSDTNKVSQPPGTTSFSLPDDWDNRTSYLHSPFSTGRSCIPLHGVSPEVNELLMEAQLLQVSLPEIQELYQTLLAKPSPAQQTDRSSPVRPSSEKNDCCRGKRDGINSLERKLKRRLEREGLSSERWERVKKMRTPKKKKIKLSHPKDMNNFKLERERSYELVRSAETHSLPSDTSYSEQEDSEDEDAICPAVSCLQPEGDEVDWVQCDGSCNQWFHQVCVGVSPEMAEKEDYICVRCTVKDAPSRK
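Compound dilutions met 200 nM (final) KDM5BΔAP for 10 min at room temperature before substrate addition. The substrate mix held 12.5 µM H3K4me3 with cofactors 25 µM α-ketoglutarate and 50 µM Fe²⁺. NADH signal gain over 30 min defined activity.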
* marks the source's active call; other numbers are inactive results; i = inactive; [ ] = remark or other dose. Potency is read from the fitted curve at half-maximal effect.

SMILES | KDM5B inhibitor
CN(C)C[C@@H]1CN(S(C)(=O)=O)C[C@H]1NC(=O)COc1ccc(Cl)cc1 | i
CCCOc1nccnc1NC1CCN(C(=O)c2ccncc2)CC1 | 28.2µM*
COc1ccc(-c2nc(-c3ccccc3)nc3c2CN(C(=O)Cc2cccc(Cl)c2)CC3)cc1 | i
Cc1cc(C)nc(SC2CC(=O)N(c3ccc(Br)cc3)C2=O)n1 (stereo not given) | i
Nc1ncc(-c2ccccc2)c(-c2ccc(OCc3ccc(F)cc3)cc2O)n1 | i
COC[C@H]1CCCN1C(=O)CC[C@H]1CNC(=O)[C@@H]2[C@@H](CCN2Cc2ccc(C)cc2)N1C | i
Cc1cc(C)c(CNC(=O)c2nc(-c3ccc(CN(C)C)cc3)cc3c2ccn3C(C)C)c(=O)[nH]1 | 28.2µM*
CN1CCOc2c(C(=O)NCc3cnn(C)c3)cc(-c3ccc(CO)cc3)cc21 | 20µM*
CN(Cc1ccc(F)cc1)Cc1cccnc1 | i
O=C(c1ccccc1F)N1CCN(C(=O)N2CC3CC(C2)[C@H]2CCCC(=O)N2C3)CC1 (stereo not given in full) | i
CCOC(=O)CCNC(=O)N1CCc2c(nc(-c3ccccc3)[nH]c2=O)C1 | i
COc1cc(-c2cnc3ccccc3c2)cc2c1OCCNC2 | i
CC1(COCC2CC2)COc2ccc(C(=O)Nc3ccc4[nH]ccc4c3)cc2N1 (stereo not given) | i
CNC(=O)c1ccc2c(c1)n(Cc1ccc(OC)cc1)c(=O)c1ccnn12 | i
O=C(CCCc1nc2ccccc2s1)Nc1cccc(C(F)(F)F)c1 | i
CN(C)C[C@@H]1CN(c2ncccn2)C[C@H]1NS(=O)(=O)c1ccc(Cl)cc1 | 28.2µM*
COc1cc(-c2ccc(C(F)(F)F)cn2)cc2c1OCCNC2 | 25.1µM*
COc1ccc(-c2noc([C@@H]3CCCN3C(=O)Cc3ccc(F)cc3)n2)cc1OC | 28.2µM*
Cc1noc(C)c1-c1cc2cc(CN(C)C)oc2c(NCCc2ccccc2)n1 | i
COc1ccc(C2=Nc3ccc(F)cc3NC(c3cccc(C(F)(F)F)c3)=N2)cc1 | i
O=C(O)CNC(=O)c1ccc(NC(=O)/C(=C/c2cccc([N+](=O)[O-])c2)NC(=O)c2ccco2)cc1 | i
O=C(NCCC1CCCCC1)c1ccc2nccn2c1 | 28.2µM*
COC(=O)c1ccc(COc2ccccc2OC)o1 | i
Cn1c(C(=O)Nc2ccccc2)c(Cl)c2ccccc21 | i
COCc1nc(CCNC(=O)CCCc2cn(Cc3ccccc3Cl)c3ccccc23)no1 | i
SMILES | KDM5B inhibitor
CN1C(=O)CC[C@]2(C(=O)NCc3cc(F)cc(F)c3)CCCC[C@@H]12 | i
COc1ccccc1C(=O)N1CCCN(c2nnc3cccc(C)n23)CC1 | 25.1µM*
CC(C)c1ccc(CCC(=O)NC2CC3CCC2C3)cc1 (stereo not given) | i
O=c1[nH]c2ccc(Br)cc2c(-c2ccccc2)c1CN1CCCCC1 | i
O=C(c1ccc(N2CC3CC(C2)[C@H]2CCCC(=O)N2C3)nc1)N1CCc2ccccc21 (stereo not given in full) | i
Cc1ccc(-c2cc(N3CCC(CNC(=O)c4ccc[nH]c4=O)CC3)n[nH]2)cc1 | i
CCc1noc(-c2cccn3c(CNC(=O)Cc4ccc(C)cc4)nnc23)n1 | 25.1µM*
Cc1nc(N2CCCC2)ncc1C(=O)Nc1ccc(OC(F)(F)F)cc1 | i
Cc1cc(C)cc(NC(=O)Cn2cc(C(=O)c3ccccc3)c(=O)c3ccc(C)nc32)c1 | i
Cc1ccc(Nc2ncc3c(n2)CC(C)CC3=O)c(C)c1 (stereo not given) | i
CC1=NS(=O)(=O)N(C)C=C1C(=O)OCc1nc(C2CCCCC2)no1 | i
COc1ccc(-n2nnnc2C2CCN(S(=O)(=O)c3ccc(F)cc3)CC2)cc1 | i
COc1ccc(-c2nc3c(c(=O)[nH]2)CCN(C(=O)Nc2cc(F)cc(F)c2)C3)cc1 | 17.8µM*
COC(=O)c1cc2n(n1)CCCN(C(=O)COc1ccc(C)c(C)c1)C2 | i
CCOc1ccccc1-c1noc(CN2CCCc3c(C(=O)NC(C)C)cccc32)n1 | i
Cc1ccc(C(=O)N2CCN(c3cc(-c4ccccc4)[nH]n3)CC2)cc1F | i
COc1cc2c(cc1CN1C[C@@H]3CC[C@H](C1)N(CC1CCC1)C3=O)OCCO2 | i
COC(Cn1cc2c(c1-c1ccc(F)cc1)c(=O)n(C)c(=O)n2C)OC | i
Cn1nccc1C(=O)NCc1ccc2c(c1)CCN2C(=O)c1ccccc1 | i
COc1ccc(NC(=O)C(=O)c2c(C)n(C)c3ccccc23)cc1 | i
CN(C)C(=O)c1ccc2c(c1)NC(C)(COc1ccc3[nH]ccc3c1)CO2 (stereo not given) | i
O=C(NCCCc1ccccc1)c1n[nH]c2c1CN(C(=O)c1ccc(F)cc1F)CC2 | i
CCC(NC(=O)c1ccc2nc(-c3ccc(F)cc3)cn2c1)c1ncc(C)[nH]1 (stereo not given) | 25.1µM*
CC(O)CNc1nc2c(c(=O)n(C)c(=O)n2C)n1Cc1ccc(Br)cc1 (stereo not given) | i
CCOC(=O)c1ccc(CN(Cc2ccc(Br)cc2)S(=O)(=O)c2cccc(Cl)c2C)cc1 | i
SMILES | KDM5B inhibitor
COC(=O)c1ccccc1NC(=O)Cn1cccc1-c1nc(-c2ccccc2)no1 | 28.2µM*
CC(C)c1noc(-c2cccn3c(CNC(=O)C4CC4)nnc23)n1 | 28.2µM*
CCc1ccc(N2C(=O)CC(N3CCN(c4ccccn4)CC3)C2=O)cc1 (stereo not given) | i
CC(=O)c1ccc(NC(=O)c2cc3n(n2)CC(c2ccc(Br)cc2)OC3)cc1 (stereo not given) | i
CN(C)C[C@@H]1CN(C)C[C@H]1NC(=O)Cc1ccc(Cl)cc1 | i
CC(=O)N1CCN(C(=O)CCc2ccnc(N3CCOCC3)c2)CC1 | 28.2µM*
Cc1noc(C)c1CN1CCc2nc(C(=O)NCc3ccccc3)oc2CC1 | i
CC(C)(C)c1ccc(C(=O)Nc2ccc(F)cc2F)cc1 | i
O=C(NCC1(O)CCCNCC1)c1ccc(-n2cnnc2)cc1 (stereo not given) | i
COc1ccc2c(c1)CN(C(=O)c1ccc(C(F)(F)F)cc1)CC[C@H]1COC(=O)N21 | i
COc1ccc(C(=O)N2C[C@@H](C(N)=O)[C@H](C3CCN(C)CC3)C2)cc1 | i
Cc1nc2ccc(NC(=O)C3CCCC3)cc2s1 | i
C=CCCC(CN1CCCC1)Oc1cc(N2CCOCC2)ncn1 (stereo not given) | i
CCN(CC)C(=O)Cn1cc(SCC(=O)Nc2ccccc2F)c2ccccc21 | i
O=C(NCCCc1ccccc1)c1ccc(CN2C(=O)NC3(CCOCC3)C2=O)cc1 | i
COc1ccccc1-c1noc(CCCC(=O)NCc2ccco2)n1 | i
Cn1cccc1C(=O)N1CCC(n2cc(-c3nc(-c4ccccc4)no3)nn2)C1 (stereo not given) | i
CCOC(=O)C1C(=O)C=C(c2ccc(C)cc2)CC1c1ccccc1C (stereo not given) | i
S=c1[nH]ccn1-c1cccc(Cl)c1Cl | i
Cc1ccccc1NC(=O)C1CC(=O)n2ncnc2N1 (stereo not given) | i
O=C([C@@H]1C[C@H](F)CN1S(=O)(=O)c1ccc(C(F)(F)F)cc1)N1CCCCC1 | i
COc1ccc(S(=O)(=O)N2CCc3nn(C)c(=O)n3CC2)cc1Cl | i
Fc1ccccc1-c1nc(NC2CCCC2)c2ccccc2n1 | i
